For 40 compounds, growth results are on record in PubChem BioAssay (NCI).

Each structure is given as a SMILES string. The panel holds about 83,000 compounds, 20% with a hit somewhere; the sample as a whole holds those more often.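 Each cell line was grown in a 96-well plate and treated with one concentration of compound for 48 hours. Values below 10 were considered active.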 Active and inactive are the calls of the source.

For the test, the system named is MDA-MB-435 melanoma. Description: NCI-60 one-dose screen, 48 h (100 = growth as untreated, 0 = no growth, -100 = all killed). The following applies: 10 µM unless noted. Here is the method:
Growth inhibition of the MDA-MB-435 human Melanoma tumor cell line is measured as a screen for anti-cancer activity. Cells are grown in 96 well plates and exposed to the test compound for 48 hours. Compounds are tested at a single concentration, which is 10^-5 M for most compounds. The reported endpoint is percent growth (GI% or GIPRCNT), where numbers from 0 - 100% represent growth inhibition, and numbers from -100% - 0 represent cell death. For example, a value of 40 represents 60% growth inhibition. A value of 0 means no net growth occurred over the course of the experiment. A value of -40 indicates 40% of cells at the beginning of the experiment died by the end of the experiment. A value of -100 means all cells are dead at the end of the experiment.
NCI-60 Human Tumor Cell Lines Screen was performed using the standard one-dose NCI protocol, which is described in more detail at https://dtp.cancer.gov/discovery_development/nci-60/default.htm.
Compounds with GIPRCNT values below 10 were considered active. Activity score was based on GIPRCNT using the following formula: […]
Score is 0 for GIPRCNT values of 100 or above, 50 for GIPRCNT values of 0, and 100 for GIPRCNT values of -100.
On to `COc1ccc(C2C=C(c3ccc(OC)c(OC)c3)N=C3SC=C(C)N32)c(Br)c1` (stereo not given), for which the growth is 110% (inactive). For the compound `COc1ccc(-n2c(=O)sc3c(Cl)nc(C)nc32)c(OC)c1`, the growth was 69.5% (inactive). Regarding `O=C1c2c(c3c4ccccc4n(CCCCCCBr)c3c3[nH]c4ccccc4c23)C(=O)N1O`, the growth is 0.62% (active). The figure for `COc1ccc(N2CCN(Cc3cc(C(=O)/C=C/c4c[nH]c5ccccc45)ccc3O)CC2)cc1` is 105% (inactive). As for `CCN1C(=O)N(CC)C2C1NN=c1s/c(=C\c3cccnc3)c(=O)n12` (stereo not given), the figure is -46.6% (active).

On to `CN(C)CCCN(c1nc(C(Cl)(Cl)Cl)ns1)c1nc(C(Cl)(Cl)Cl)ns1`, for which the growth is 39.5% (inactive). As for `C=C(C)[C@@H]1C[C@@H]2Cc3cc(Cl)ccc3N1O2`, the figure is 99.4% (inactive); as for `Brc1cccc(-c2cc(-c3ccc4nccnc4c3)[nH]n2)c1`, -54.1% [25 µM] (active). Consider `CN(C)c1ncnc2c1ccn2C1OC(CO)C(O)C1O` (stereo not given), for which the growth was 62.3% (inactive). The figure for `COc1cc(-c2nn(-c3cccc(NC(=O)Nc4cc(C(F)(F)F)cc(C(F)(F)F)c4)c3)cc2-c2ccncc2)ccc1Cl` is -58.3% (active).

Regarding `COc1ccc(C(=O)c2cc(OC)c3c(c2)OCO3)cc1O`, the growth was -22.5% (active). For `COc1ccc(Nc2nc(N)nc3c2CCN(Cc2ccc(OC)cc2OC)C3=O)cc1`, the growth was 79.2% (inactive).

Turning to `CN(CCCCCl)P(=O)(OCc1ccc([N+](=O)[O-])o1)C(F)(F)C[C@H](NC(=O)CNC(=O)c1ccc(N=[N+]=[N-])cc1)C(=O)NCCc1ccc(O)cc1` (stereo not given in full), the growth is 41.5% (inactive). Turning to `CCCC(=O)Oc1ccc(/C(=C(\C)c2ccccc2)c2ccc(OCCN(CC)CC)cc2)cc1`, the growth was 73.3% (inactive). The figure for `O=C(O)c1nc(-c2ccccc2)oc1N1CCOCC1` is 97.5% (inactive).

For the compound `COc1ccc(/C=C/c2c(C(C)=O)c(C)nc3ccccc23)cc1`, the growth was 69.1% (inactive). In the case of `COc1ccc(NC(=O)CSc2nc(-c3ccc(OC)c(OC)c3)cc(-c3cc(OC)c(OC)c(OC)c3)n2)cc1`, the growth is 112% (inactive). The figure for `O=C1/C(=C/c2ccc([N+](=O)[O-])cc2)CN(C(=O)CCN2CCC(=NO)CC2)C/C1=C\c1ccc([N+](=O)[O-])cc1` is -52.1% (active); for `NC(=O)CCCN1C/C(=C\c2ccccc2)C(=O)c2ccccc21` it is 101% (inactive); for `CCCCCCCCCCCCCCCCCCNC(=O)[C@H]1CSC(c2cccs2)N1` (stereo not given in full) it is -90.3% (active).

As for `COc1cc(NC(=O)SC2=NCCS2)cc(OC)c1`, the growth was 113% (inactive). For `COc1cc(C2CC(c3ccc4c(c3)OCO4)=NN2C(C)=O)cc(OC)c1OC` (stereo not given), the growth is -49% (active).

For the compound `COc1ccc(C2C(C#N)=C(N)Oc3c2ccc2ccccc32)cc1` (stereo not given), the growth is -49.8% (active). The figure for `O=C(O)Cc1cccc(=O)c(O)c1C(=O)O` is 109% (inactive). As for `COC(=O)[C@]12CC[C@@H](C)[C@H](C)[C@@H]1C1=CC[C@@H]3[C@@]4(C)C(C=O)=C[C@@](C)(COC(=O)c5ccco5)[C@@H]4[C@H](O)C[C@@]3(C)[C@]1(C)CC2`, the figure is -57.4% (active).

As for `CN1CCN(Cc2ccc(NC(=O)c3cncc(C#Cc4cnc(N)c5cnccc45)c3)cc2C(F)(F)F)CC1`, the growth is -9.64% (active). The figure for `O=S(=O)(c1ccc(OCCO)cc1)c1ccc(OCCO)cc1` is 102% (inactive); for `CCOC(=O)CC(=O)OC` it is 110% (inactive); for `S=c1[nH]nc(-c2cc3ccc2CCc2ccc(cc2)CC3)n1-c1ccccc1` it is 93.3% (inactive). As for `COc1ccc(CCNC2=CC(=O)CCC2)cc1OC`, the figure is 110% (inactive); as for `Cc1ccc2ccccc2c1C[n+]1ccccc1`, 102% (inactive). The figure for `CC[N+](CC)=c1cc2oc3cc(N(C)C)ccc3nc-2cc1C` is 50.8% (inactive); for `O=C(Nc1ccncc1)C(=O)c1cn(S(=O)(=O)c2ccccc2F)c2ccccc12` it is 3.81% (active); for `COc1ccc(/C=C2\Oc3cc(OCCCN4CCCC4)ccc3C2=O)cc1` it is 97.6% (inactive). Turning to `COc1cccc(-c2cc3c(O)cc(C#N)cc3[nH]2)c1`, the growth was 70.6% (inactive). As for `COc1ccc(C(=O)c2cc(OC)c(OC)c(OC)c2OC)cc1O`, the growth is -24% (active). The figure for `COc1cc(-c2nn(-c3cccc(NC(=O)c4ccc(Cl)c(C(F)(F)F)c4)c3)cc2-c2ccncc2)ccc1Cl` is -26.8% (active); for `C=C1C(=O)O[C@H]2[C@H]1CC/C(Cn1cc(CNC(=O)Cc3cn(C(=O)c4ccc(Cl)cc4)c4ccc(OC)cc34)nn1)=C\CC[C@@]1(C)O[C@@H]21` it is -63.2% (active); for `O=c1[nH]c(-c2ccccc2)nc(CN2CCCCC2)c1O` it is 110% (inactive).

Consider `COC(=O)c1cc2cc(-c3ccc(OC)cc3)cnc2[nH]1`, for which the growth was -23.7% (active).
